Screening data: PubChem BioAssay, National Center for Advancing Translational Sciences (NCATS)
ClpP mod = qHTS Assay for Activators of ClpP; ATP-dependent Clp protease proteolytic subunit (Bacillus subtilis (strain 168)), P80244; purified B. subtilis ClpP, FRET peptide cleavage, 20 min; Potency, µM (doses to about 57.5 µM); hit rate 1.9% among 340,000; active means well fitted falling curve with a large enough effect; inconclusive means small, poorly fitted or top-dose-only effect; inactive means no such curve, though single readings can be large or run the other way; further: the source files actives as falling curves though it sought activators and does not explain the sign; nearly all actives have a fitted effect of over 65% in size
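Purified B. subtilis ClpP, 10 microg/mL final in Tris/HCl pH8 with KCl, BSA, glycerol and Tween-20, cleaved an Abz/nitrotyrosine-quenched decapeptide. Fluorescence (ex 320, em 430) was read at 0 and 20 min at room temperature. Delta was normalized to 5.8 microM ADEP and DMSO/no-enzyme controls.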
PKM2 activator = PKM2 (human) enzyme activation; hit rate 0.34% among 260,000; AID 1631; purified PKM2, Kinase-Glo ATP luminescence, activation; response scale: 0% is enzyme alone, no compound; P14618; Potency, µM (titrated, usually from 57.5 µM), usual class: activators; further: nearly all actives have a fitted effect of over 55% in size
Target sequence (P14618 whole entry, looked up): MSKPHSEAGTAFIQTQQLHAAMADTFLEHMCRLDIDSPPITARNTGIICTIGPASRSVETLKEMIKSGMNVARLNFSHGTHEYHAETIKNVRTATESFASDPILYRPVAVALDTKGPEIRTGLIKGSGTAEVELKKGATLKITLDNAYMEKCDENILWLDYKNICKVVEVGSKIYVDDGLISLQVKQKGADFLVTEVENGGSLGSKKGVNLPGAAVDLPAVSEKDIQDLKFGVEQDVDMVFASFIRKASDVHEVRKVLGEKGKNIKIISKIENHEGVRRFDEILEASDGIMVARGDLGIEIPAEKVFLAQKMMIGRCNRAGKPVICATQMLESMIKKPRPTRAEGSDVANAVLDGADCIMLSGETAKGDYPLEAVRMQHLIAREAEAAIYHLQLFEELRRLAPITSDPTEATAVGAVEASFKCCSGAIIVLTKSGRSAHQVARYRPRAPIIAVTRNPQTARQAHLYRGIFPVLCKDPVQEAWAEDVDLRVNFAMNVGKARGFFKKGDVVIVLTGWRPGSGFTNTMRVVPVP
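Purified hPK-M2 (>95%) run at intermediate activity with 0.1 mM ADP and 0.5 mM PEP in 50 mM imidazole pH 7.2, KCl, MgCl2; 1 h room temperature. ATP formed read by Kinase-Glo luminescence; normalized to uninhibited and no-enzyme controls.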
Integrin act MD = integrin-mediated muscular dystrophy alleviation activation. alpha7betagal myoblasts, beta-gal FDG fluorescence, 48 h. Potency, µM (top dose mostly 38.3 µM), actives largely listed as activators. hit rate 0.064% among 350,000; further: nearly all actives have a fitted effect of over 60% in size
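Alpha7betagal+/- myoblasts (passage 13) were plated 16-24 hr, then exposed to compounds (1:260 dilution of DMSO stock) for 48 hours at 37C. After MPER lysis, β-galactosidase reporter activity was read as FDG fluorescence (ex 480/em 540) after 30 minutes.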
Pin1 inh = human Pin1 inhibition | Q13526 | Pin1 FP peptide displacement, HiFluor488, 10 min | Potency, µM (doses to about 115 µM), actives largely listed as inhibitors | hit rate 0.009% among 390,000; active means well fitted inhibition curve with a large enough effect in the polarisation, with a control signal flat, not every such curve was filed as active; inconclusive means small, poorly fitted or top-dose-only effect, or effect the other way, or a change in a side signal; inactive means no such curve, though single readings can be large or run the other way; the % refers to the polarisation
Target sequence (Q13526 whole entry, looked up): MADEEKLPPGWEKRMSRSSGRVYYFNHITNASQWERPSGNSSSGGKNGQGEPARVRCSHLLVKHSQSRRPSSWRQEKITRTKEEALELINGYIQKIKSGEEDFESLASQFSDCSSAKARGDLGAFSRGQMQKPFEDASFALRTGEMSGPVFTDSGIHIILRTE
USP2a block = USP2a (human) protease inhibition; O75604; USP2 core, Ub-CHOP2 coupled fluorogenic reporter, 485/531; Potency, µM (top dose mostly 38.3 µM), most hits filed as inhibitors; hit rate 0.01% among 330,000
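USP2 core (10nM final) preincubated 30min RT with compound in 20mM Tris-HCl pH 8.0, 2mM CaCl2, 2mM beta-mercaptoethanol, 0.05% CHAPS; 25nM Ub-CHOP2 plus 25nM reporter substrate added, fluorescence (Ex485/Em531) read after 60min.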
IL2 activator = activates IL-2 in a cell-based reporter assay; AID 652025; activation, % (series mostly up to about 46 µM); hit rate 0.065% among 360,000; IL-2 activation reporter assay, cell-based qHTS; stimulated with anti-CD3/CD4/CD28 beads; in transgenic mouse T cells; in the data active means activation above about 50%; inconclusive means mostly about 30% to 49%
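Quantitative HTS in unstimulated transgenic mouse T cells, with memory T cells as non-tolerant control and PMA/ionomycin as tolerance-bypass control. Compound pretreatment lasted 60 minutes before 18 h bead stimulation; EGFP/DsRed fluorescence read.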
Hits are given with their value; i = inactive; ? = inconclusive; nt = not tested or not shown; [ ] = remark or other dose. Shown are actives, neighbours in structure and some others; about 1.9% of the full set was active somewhere. Unless noted, the call rests on the fitted dose curve; in most records, active means well fitted curve in the direction sought with a large enough effect; inconclusive means small, poorly fitted or top-dose-only effect, or another doubt; inactive means no such curve, though single readings can be large; an effect the other way counts as inactive or inconclusive.

SMILES	ClpP mod	PKM2 activator	Integrin act MD	Pin1 inh	USP2a block	IL2 activator
CCCC(C)NC(=O)c1ccc(C2SCC(=O)N2Cc2ccco2)cc1 (stereo not given)	32µM	i	i	i	i	i
O=C(NCc1ccccc1)C(CCc1ccccc1)n1c(=O)c(-c2cc3ccccc3[nH]2)nc2ccccc21 (stereo not given)	i	nt	nt	nt	nt	i
CN(C)CCCNc1oc(-c2ccc(Cl)cc2)nc1C#N	i	i	i	i	i	i
O=C1CCCN1CCC(=O)N1CCCC(Nc2ccc(F)cc2)C1 (stereo not given)	28.2µM	i	i	i	i	i
CCCn1c(-c2ccc(F)cc2)nc2c(NCCN(C(C)C)C(C)C)nc(C)nc21	nt	i	nt	nt	nt	nt
O=S(=O)(Nc1cccc(-c2cn3cccnc3n2)c1)c1ccc(-c2ccccc2)cc1	28µM	i	i	i	i	i
CS(=O)(=O)N(CC(=O)Nc1ccc(S(=O)(=O)N2CCOCC2)cc1)c1ccccc1Cl	nt	i	?	i	i	i
COc1ccc(C2Nc3ccccc3C(=O)N2c2ccc(C)cc2)cc1COc1ccccn1 (stereo not given)	31.6µM	i	i	i	i	i
Nc1cc(N)cc(N)c1	i	nt	nt	nt	nt	nt
COc1ccc(-c2nn(-c3ccccc3)cc2C2CC(c3cccs3)=NN2C(=O)CCC(=O)O)cc1 (stereo not given)	i	i	i	i	i	i
CC(=O)Nc1ccc(NC(=O)c2ccc(NS(=O)(=O)c3cc(C(C)(C)C)cc(C)c3C)cc2)cc1	28µM	i	i	i	i	i
COCCCNC(=O)c1oc2c(c1C)-c1nn(Cc3ccc(Cl)cc3)cc1CC2	31.6µM	nt	nt	i	nt	nt
CCC(=O)Nc1nonc1-c1nc2ccccc2n1CCC(C)C	28.2µM	i	i	?	i	i
COc1cccc(Nc2sc(C(=O)c3ccc(F)cc3)c(N)c2C(=O)NCc2ccc(C)cc2)c1	i	nt	nt	i	nt	nt
CC(C)(C)OC(=O)Cc1nnc(-c2nc3ccccc3[nH]2)s1	nt	nt	nt	i	nt	nt
COc1ccc(OC)c2c(C)ccnc12	i	nt	nt	nt	nt	nt
CCN(CC)CCCNC(=O)c1ccc2c(=O)n(CCc3ccccc3)c(=O)[nH]c2c1	i	nt	nt	i	nt	nt
COC(=O)c1sc2cnccc2c1N	14µM	i	i	i	i	i
NC(=O)c1ccccc1NC(=O)COc1ccc(Cl)cc1	i	i	i	i	i	i
Cc1ccc(C(=O)Nc2ccc3oc(-c4cccnc4)nc3c2)c(Cl)c1	?	nt	nt	i	nt	nt
CO/N=C/NC(=O)NOCc1ncc(C(F)(F)F)cc1Cl	i	i	i	i	i	i
COC(=O)C1CSC(C(=O)OC)N1C(=O)Nc1ccc(Cl)cc1 (stereo not given)	32µM	i	i	i	i	i
COc1cccc(C2c3c(ncn(-c4ccccc4Cl)c3=N)Oc3ccc4ccccc4c32)c1 (stereo not given)	nt	nt	nt	i	nt	nt
Cc1nn(-c2ccccc2)c2sc(C(=O)Nc3ccc(Cl)cc3Cl)cc12	?	nt	nt	i	nt	nt
COc1ccc2c(c1)Oc1ncn(CCN3CCOCC3)c(=N)c1C2c1ccc(OC)c(OC)c1 (stereo not given)	nt	nt	nt	i	nt	nt
SMILES	ClpP mod	PKM2 activator	Integrin act MD	Pin1 inh	USP2a block	IL2 activator
COc1ccc(-c2n[nH]c(=S)o2)c(OC)c1	25.1µM	i	i	i	i	i
CC(=O)N(CCc1ccccc1C)Cc1cc2cc3c(cc2[nH]c1=O)OCO3	28µM	i	i	i	i	i
CCCCc1nc2c(c3c1C[C@H](C)OC3)CN(S(=O)(=O)c1ccccc1C(=O)OC)CC2	nt	i[11.5 µM]	nt	nt	nt	nt
Cc1cc(NCCO)c2cc(O)ccc2n1	16µM	i	i	i	i	i
Cc1ccc(NC(=O)c2cc3cc(OC(F)(F)F)ccc3[nH]2)cc1	i	i	i	i	i	i
Cc1cccc2cc(C#N)c(NCCNS(=O)(=O)c3ccc4c(c3)OCCO4)nc12	32µM	?	i	i	i	i
COC(=O)C1=C(C(=O)OC)[C@@H]2N(C)c3ccccc3[C@@]23C[C@@H](C(=O)OC)N(S(=O)(=O)c2ccc4c(c2)OCCN4C)C3=N1	nt	i[11.5 µM]	nt	nt	nt	nt
COc1cc(NC(=O)COC(=O)[C@@H]2CCCN2S(=O)(=O)c2ccc(Cl)cc2)cc(OC)c1OC	i	i	i	?	i	i
CCOC(=O)c1cc2c(=O)n3ccccc3nc2n(CCCOC)c1=NC(C)=O	35µM	i	i	i	i	i
Cc1nc2scc(C)n2c(=O)c1S(=O)(=O)NCc1ccccc1	i	i[0.46 µM]	i	i	i	i
O=C(Cn1c2ccccc2c(=O)c2ccccc21)Nc1ccccc1F	13µM	i	i	i	i	i
CC(=O)Nc1cccc(NC(=O)Cc2cccs2)c1	i	i[11.5 µM]	i	i	i	i
CN1CCCN(S(=O)(=O)c2ccc3ccccc3c2)CC1	nt	20µM	i	i	i	i
OC(C[n+]1c(Cl)ccc2ccccc21)c1ccccc1 (stereo not given)	i	nt	nt	nt	nt	nt
Cc1ccc(-c2cc(C(F)F)nc(NCc3cccnc3)n2)cc1	14µM	i	i	i	i	i
CC(=O)Nc1ccc(Nc2cc(C)nc3c(-c4ccc(Cl)cc4)cnn23)cc1	?	i	i	i	i	i
CCCn1c(=NC(=O)c2cc3ccccc3o2)c(C(=O)OCC)cc2c(=O)n3ccccc3nc21	i	nt	nt	i	nt	nt
Cc1ccc(C(C)NC(=O)CSc2ccc(S(=O)(=O)N3CCOCC3)cn2)cc1C (stereo not given)	25µM	nt	i	i	i	i
CC(C)CC(NC(=O)C1CCCCC1)C(=O)N1CCN(c2ccccn2)CC1 (stereo not given)	28.2µM	i	i	i	i	i
CC(=O)Nc1cccc(OCC(=O)NS(=O)(=O)c2ccc(Cl)cc2)c1	32µM	i	i	i	i	i
Cc1ccc(S(=O)(=O)N(Cc2cccc(Cl)c2)C(=O)N2CCN(C)CC2)cc1	14µM	nt	i	i	i	i
O=[N+]([O-])c1ccc(Sc2nnnn2-c2ccccc2)nc1	nt	17.8µM	i	i	i	i
COc1ccccc1-c1nc(C(N)=O)c2[nH]c(=O)n(-c3cccc(C)c3)c2n1	20µM	i	i	i	i	i
CCCCn1nc(NC(=O)CC(C)C)c2cc3cc(OC)ccc3nc21	i	nt	?	i	i	i
O=[N+]([O-])c1ccc(C=C2c3ccccc3-c3ccccc32)cc1	i	nt	nt	nt	nt	nt
COc1ccc2[nH]c(C)cc(=O)c2c1	25µM	i	i	i	i	i
CCC(C)(C)n1nnnc1C(c1cc2cc3c(cc2[nH]c1=O)OCO3)N1CCCCC1 (stereo not given)	14.1µM	i	i	i	i	i
CCN(C(=O)Cn1c(=O)n(Cc2ccccc2)c(=O)c2c1c1cc(OC)ccc1n2C)c1ccccc1	?	nt	nt	i	nt	nt
COCCn1c(SCC(=O)NNC(=O)c2ccccc2)nc2ccccc2c1=O	28.2µM	i	i	i	i	i
COc1cccc(OC(C)c2ccnc3nc(/N=C/N(C)C)nn23)c1 (stereo not given)	31.6µM	i	i	i	i	i
